Experimental data published in PubChem BioAssay AID1688 (National Center for Advancing Translational Sciences (NCATS), 2009).
The whole screen tested about 220,000 compounds, of which about 2,400 (1.1%) were called active. Not shown: some 7% with an inconclusive outcome. Many of the other results were omitted from the sample, so actives are more common in it than they were. A number with no mark means an inactive call. Calls come from the whole dose curve; as a rule, active = well fitted inhibition curve with a large enough effect; inconclusive = small, poorly fitted or top-dose-only effect, or effect the other way; inactive = no such curve, though single readings can be large or run the other way.
% is set by controls: 0 for no effect and ±100 for the full control effect; potency is the fitted concentration of half-maximal effect.

Experiment: qHTS Multiplex Assay to Identify Dual Action Probes in a Cell Model of Huntington: Aggregate Formation (GFP); note: nearly all actives have a fitted effect of over 60% in size
Settings: PC12 HttQ103-GFP aggregates, Acumen cytometry, 40 h; series mostly up to 9.22 µM; activity change, negative = inhibition: at the top concentration
Procedure, shortened: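 PC12 cells stably carrying ecdysone-inducible HTT exon 1 Q103–GFP were induced with tebufenozide (100 nM final) and treated with library compounds in titration. GFP aggregates in lysates were counted by laser scanning cytometry.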
For `O=C(O)CC1(CC(=O)Nc2cccc(C(F)(F)F)c2)CCCC1`, the “activity change, negative = inhibition” value was 35.4%.
With `COc1ccc(OCCC(=O)c2ccc(OC)cc2)cc1` the “activity change, negative = inhibition” value was 18.6%.
In the case of `COC(=O)c1ccccc1NC(=O)c1ccccc1NS(C)(=O)=O`, the “activity change, negative = inhibition” value is reported as 3.87% [at 46.1 µM].
In the case of `CCC(=O)N1CCCc2ccccc21`, the “activity change, negative = inhibition” value is reported as -7.24%.
For `Cc1nc(SCC(=O)N2CCc3ccccc3C2)c2c(C)c(C)sc2n1`, the Potency was 14.1 µM (active).
With `O=S(=O)(Nc1ccccc1N1CCOCC1)c1ccc(Cl)s1` the “activity change, negative = inhibition” value was -24.5% [at 46.1 µM].
With `Cc1ccc(N=Nc2c(C)[nH]n(-c3ccccc3)c2=O)cc1` the “activity change, negative = inhibition” value was 0%.
In the case of `CCOc1cc(N2CCOCC2)c(OCC)cc1NC(=O)c1cc(C)nc2ccccc12`, the “activity change, negative = inhibition” value is reported as 6.16%.
In the case of `CN(C)c1cc[n+](Cc2ccccc2)cc1`, the Potency is reported as 7.08 µM (active).
With `O=c1c([N+](=O)[O-])cccn1Cc1ccc(F)cc1Cl` the Potency was 10 µM (active).
For `O=C(CNC(=O)c1ccc(-c2ccccc2)cc1)OCc1ccc(Cl)cc1`, the “activity change, negative = inhibition” value was 17.4% [at 46.1 µM].
With `Cc1cccc(C)c1NC(=O)NC1=CCCN1C` the “activity change, negative = inhibition” value was -4.99% [at 46.1 µM].
For `CCc1c(C)nc2c(-c3ccccc3)c(C)nn2c1Nc1ccc(NC(C)=O)cc1`, the “activity change, negative = inhibition” value was 13.2%.
With `COC(=O)[C@@H]1CC2=CC(=O)CC[C@]2(C)[C@@]23O[C@@H]2C[C@@]2(C)[C@@H](CC[C@@]24CCC(=O)O4)[C@H]13` the “activity change, negative = inhibition” value was 7.77% [at 46.1 µM].
For `O=C(Nc1ccc2ccccc2c1)/C(=C/c1cccc(Br)c1)NC(=O)c1ccco1`, the “activity change, negative = inhibition” value was -8.13% [at 46.1 µM].
With `Cc1ccc(NC(=O)Cn2nc(C)c3ccccc3c2=O)c(C)c1` the “activity change, negative = inhibition” value was -23.1% [at 46.1 µM].
In the case of `CC1CC(=O)Nc2ccccc2N1S(=O)(=O)c1cccs1` (stereo not drawn), the “activity change, negative = inhibition” value is reported as 3.13%.
With `COc1ccc(-c2nc3cc([N+](=O)[O-])ccc3o2)cc1OC` the “activity change, negative = inhibition” value was -3.14%.
With `Cc1nc(=O)c(-c2ccccc2)c(C)n1-c1ccc(Br)cc1` the “activity change, negative = inhibition” value was 8.99%.
With `O=C(N/N=C/c1cccc([N+](=O)[O-])c1)c1ccncc1` the “activity change, negative = inhibition” value was 7.45%.
In the case of `Cc1ccc(NS(=O)(=O)c2ccc(N/N=C/c3ccccc3OCC(=O)O)c([N+](=O)[O-])c2)c(C)c1`, the “activity change, negative = inhibition” value is reported as -8.07%.
In the case of `CC(NC(=O)C(C)(C)C)C(c1cccs1)N1CCN(Cc2ccccc2)CC1` (stereo not drawn), the “activity change, negative = inhibition” value is reported as 0.443%.
With `CC(C)(C)OC(=O)NCCCCCC(=O)N/N=C/c1coc2ccccc2c1=O` the “activity change, negative = inhibition” value was -27.8%.
In the case of `CCOC(=O)CNC(=O)CSc1nnnn1-c1cc(C)ccc1C`, the “activity change, negative = inhibition” value is reported as 14.2% [at 46.1 µM].
In the case of `COc1ccc(C(=O)NC(=S)NNC(=O)CCc2ccccc2)cc1`, the “activity change, negative = inhibition” value is reported as -24% [at 46.1 µM].
For `COCCn1c(CN(Cc2ccccc2)Cc2ccccc2)nc2c1c(=O)n(C)c(=O)n2C`, the “activity change, negative = inhibition” value was -8.79% [at 46.1 µM].
For `CN1/C(=C\C(=O)c2cccnc2Cl)C(C)(C)c2ccccc21`, the “activity change, negative = inhibition” value was -10.9% [at 46.1 µM].
For `CCNC(=S)N1CCN(C(=O)c2ccco2)CC1`, the “activity change, negative = inhibition” value was 9.98% [at 46.1 µM].
In the case of `CC1Cc2ccccc2N1S(=O)(=O)c1ccc(Cl)nc1` (stereo not drawn), the “activity change, negative = inhibition” value is reported as 5.35%.
With `CN(C)c1ccc(/C=C/C(=O)c2ccc(O)cc2)cc1[N+](=O)[O-]` the “activity change, negative = inhibition” value was -9.72%.
With `Cc1ccc(F)cc1NC(=O)Cc1nn(C)c(=O)c2ccccc12` the Potency was 14.1 µM (active).
For `c1ccc(-c2nc(NCc3ccco3)c3ccccc3n2)cc1`, the “activity change, negative = inhibition” value was 11.2% [at 46.1 µM].
With `Cc1ccc(NC(=O)c2ccc(CSc3ncnc4nc[nH]c34)cc2)c(C)c1` the “activity change, negative = inhibition” value was 12.5% [at 46.1 µM].
In the case of `CC(C)(O)c1ccccc1CC[C@H](SCC1(CC(=O)O)CC1)c1cccc(/C=C/c2ccc3ccc(Cl)cc3n2)c1`, the “activity change, negative = inhibition” value is reported as 6.98% [at 46.1 µM].
With `O=C(CCC(=O)Nc1ccccc1)N/N=C/c1ccccc1F` the “activity change, negative = inhibition” value was 10.3% [at 46.1 µM].
For `Cc1c(S(=O)(=O)NCc2ccccc2)c(=O)n(C)c(=O)n1C`, the “activity change, negative = inhibition” value was 34.1%.
With `O=C(c1ccco1)N1CCN(CCOc2ccccc2)CC1` the “activity change, negative = inhibition” value was 12.3%.
For `CCc1cc(C(=O)c2ccc(OC)cc2)c(NC(=O)CN2CCN(C)CC2)s1`, the “activity change, negative = inhibition” value was -4.7%.
For `O=S(=O)(Nc1ccccn1)c1ccc(Oc2ccccc2)cc1`, the “activity change, negative = inhibition” value was -9.45% [at 46.1 µM].
With `CCOc1cc(N2CCOCC2)c(OCC)cc1NC(=O)c1ccc(C)s1` the “activity change, negative = inhibition” value was 4.22%.
In the case of `CCOC(=O)N1CCN(C(=O)C2CCN(Cc3ccc(OC)cc3OC)CC2)CC1`, the “activity change, negative = inhibition” value is reported as 4.49% [at 46.1 µM].
For `Cc1nc2ccccc2c(C)c1C(=O)c1ccc(F)cc1`, the Potency was 7.94 µM (active).
With `CCOC(=O)N1CCN(Cc2nc3c(c(=O)n(C)c(=O)n3C)n2Cc2ccccc2)CC1` the “activity change, negative = inhibition” value was 6.2% [at 46.1 µM].
With `Cc1ccc2c(c1)c1ncn(CCC3=CCCCC3)c(=O)c1n2C` the “activity change, negative = inhibition” value was -3.8% [at 46.1 µM].
With `CN1C(=O)c2ccc(NC(=O)C3CCCCC3)cc2C1=O` the “activity change, negative = inhibition” value was 3.28% [at 46.1 µM].
With `Cc1cc(N)n(-c2ccc(S(=O)(=O)N3CCCC3)cc2[N+](=O)[O-])n1` the “activity change, negative = inhibition” value was -12.1%.
With `COc1ccc(-c2cc(C(F)(F)F)nc(SCCC(=O)NCc3ccco3)n2)cc1` the “activity change, negative = inhibition” value was -15.2% [at 46.1 µM].
In the case of `CC(C)CN(CC(C)C)CC(O)CN(c1ccccc1)S(=O)(=O)c1ccccc1[N+](=O)[O-]` (stereo not drawn), the “activity change, negative = inhibition” value is reported as -1.18%.
With `COc1ccc(Cc2nnc(N/N=C/c3ccccc3O)[nH]c2=O)cc1OC` the Potency was 1.26 µM (active).
In the case of `O=C(Cc1c(F)cccc1Cl)Nc1ncc([N+](=O)[O-])s1`, the Potency is reported as 10 µM (active).
In the case of `CCn1c(/C=C/c2ccc([N+](=O)[O-])o2)nc2ccccc2c1=O`, the Potency is reported as 11.2 µM (active).
In the case of `CCOC(=O)c1c(C)oc(C)c(C(=O)OCC)c1=O`, the “activity change, negative = inhibition” value is reported as -16.8%.
With `CC(=O)Nc1cccc(OCC(=O)/C=C2\N(C)c3ccccc3C2(C)C)c1` the Potency was 11.2 µM (active).
For `COC(=O)c1cccc(NS(C)(=O)=O)c1`, the “activity change, negative = inhibition” value was 4.68%.
With `NC(=O)[C@H]1CC2(CC(c3cccc(NC(=O)[C@H]4CCC(=O)N4)c3)=NO2)CN1C(=O)c1ccccc1C(=O)c1ccccc1` (stereo partly drawn) the “activity change, negative = inhibition” value was -14.4%.
For `O=C(CSc1n[nH]c(-c2cccnc2)n1)Nc1ccnc2ccccc12`, the “activity change, negative = inhibition” value was -14.5% [at 46.1 µM].
With `CCCCNC(=O)OCCSCCS(=O)(=O)c1ccc(Cl)cc1` the “activity change, negative = inhibition” value was 6.92%.
In the case of `COc1ccc(S(=O)(=O)N(CC(=O)N/N=C/c2ccccc2C(=O)O)c2ccccc2OC)cc1`, the “activity change, negative = inhibition” value is reported as 12.6%.
For `Cc1cc(Cl)ccc1NNC(=O)c1snnc1C`, the “activity change, negative = inhibition” value was 3.92%.
For `CC(C)Cc1ccc(S(=O)(=O)N2CCN(C(=O)c3ccco3)CC2)cc1`, the Potency was 10 µM (active).
With `CC(=O)Nc1ccc(C(=O)/C=C/c2ccc[nH]2)cc1` the Potency was 11.2 µM (active).
For `Cc1cc(Cl)c(S(=O)(=O)NCC2CCCO2)cc1OCC(N)=O` (stereo not drawn), the “activity change, negative = inhibition” value was -10.1% [at 46.1 µM].
In the case of `Brc1ccc(-c2n(-c3ccccn3)c3ccccc3[n+]2-c2ccccn2)cc1`, the “activity change, negative = inhibition” value is reported as 8.85%.
In the case of `O=C(c1c(Cl)cccc1Cl)N1CCN(c2cccc3[nH]ccc23)CC1`, the “activity change, negative = inhibition” value is reported as -14%.
In the case of `OCC(CO)(CO)NCc1ccc(-c2ccccc2)cc1`, the Potency is reported as 11.2 µM (active).
In the case of `Cc1ccc(-n2[nH]c(C)c(/C=N/NC(=O)c3cccc([N+](=O)[O-])c3)c2=O)cc1C`, the Potency is reported as 5.01 µM (active).
In the case of `Cc1c(C)c(C)c2[nH]c(=S)[nH]c2c1C`, the “activity change, negative = inhibition” value is reported as -19.2%.
In the case of `O=C(CSc1nc2[nH]ncc2c(=O)n1-c1ccccc1)N1CCCc2ccccc21`, the “activity change, negative = inhibition” value is reported as 1.39% [at 46.1 µM].
In the case of `Cc1noc(C)c1C(=O)OCC(=O)/C=C1\N(C)c2ccccc2C1(C)C`, the “activity change, negative = inhibition” value is reported as -17% [at 46.1 µM].
With `CN(C)/C=C/c1c(C#N)c(=O)ncn1Cc1ccccc1` the “activity change, negative = inhibition” value was 13.8% [at 46.1 µM].
In the case of `S=c1[nH]nc(-c2cc(-c3ccsc3)n[nH]2)n1-c1ccccc1`, the “activity change, negative = inhibition” value is reported as -11.3%.
For `CCc1cc(CNC(=O)CC2C(=O)NCCN2Cc2ccccc2C(F)(F)F)on1` (stereo not drawn), the “activity change, negative = inhibition” value was -15.2%.
For `CC(C)(C)c1cc(C(=O)NN)n(Cc2ccc(Cl)cc2Cl)n1`, the “activity change, negative = inhibition” value was -29.8%.
For `CCOC(=O)N1CCN(C(=O)c2cc3c(-c4ccc(Cl)cc4)nn(C)c3s2)CC1`, the “activity change, negative = inhibition” value was 5.53% [at 46.1 µM].
For `O=C1N(c2ccccc2)C(=Nc2ccccc2)SC12CC2`, the “activity change, negative = inhibition” value was -12.3%.
In the case of `Cc1c(Cl)c([N+](=O)[O-])nn1Cc1ccc(C(=O)N/N=C\c2cc(Cl)ccc2O)o1`, the Potency is reported as 1.58 µM (active).
For `COc1ccc(C2(C#N)CCC(C(=O)O)CC2)cc1OC1CCCC1` (stereo not drawn), the “activity change, negative = inhibition” value was 3.74% [at 46.1 µM].
For `NC(=O)c1sc2nc3c(c(-c4ccccc4)c2c1N)CCC3`, the Potency was 7.08 µM (active).
With `O=[N+]([O-])/C=C1\CCCCCN1` the “activity change, negative = inhibition” value was 18.3%.
With `O=C1CCCN1CCCNc1ncnc2c1[nH]c1ccccc12` the “activity change, negative = inhibition” value was 10.3% [at 46.1 µM].
With `O=C(NCCCn1ccnc1)C(=O)NCC1OCCN1S(=O)(=O)c1cc(F)ccc1F` (stereo not drawn) the “activity change, negative = inhibition” value was 8.85%.
With `O=c1[nH]c(N2CCN(Cc3ccc4c(c3)OCO4)CC2)nc2c1CCCC2` the “activity change, negative = inhibition” value was 7.27% [at 46.1 µM].
With `Fc1ccc2[nH]c3c(N4CCN(Cc5ccc6c(c5)OCO6)CC4)ncnc3c2c1` the Potency was 3.55 µM (active).
With `O=C(Nc1ccc(S(=O)(=O)Nc2nccs2)cc1)c1cc(=O)[nH]c2ccccc12` the “activity change, negative = inhibition” value was -14.5%.
For `FCOC(C(F)(F)F)C(F)(F)F`, the “activity change, negative = inhibition” value was 6.73% [at 46.1 µM].
For `Cc1cc(CO)nn1-c1ccc([N+](=O)[O-])cc1`, the “activity change, negative = inhibition” value was 9.64%.
In the case of `COc1cccc(OC)c1CN(C)C(=O)c1cnccc1C(F)(F)F`, the “activity change, negative = inhibition” value is reported as 0.946%.
For `Cc1ccc(NC(=O)c2ccc(S(=O)(=O)NCC3CCCO3)cc2)cc1C` (stereo not drawn), the “activity change, negative = inhibition” value was 0.556%.
